Only some compounds are listed: those with a hit (about 0.79% of all), similar ones and a draw of the others.
E coli growth-1 – E. coli V3065 growth inhibition, primary screen, counter-screen for AddAB inhibitor project, absorbance, OD600; 18 h; inhibition, % at 11.9 µM; 330,000 compounds, 0.27% hits;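 active means inhibition above the campaign's mean inhibition across all tested compounds plus 3 SD, cut at about 9.9% in these data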;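 further: uninfected addAB+ strain grown without phage in ampicillin broth; 0% = DMSO wells and 100% = ciprofloxacin 0.95 µg/ml wells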
E coli growth-2 – E. coli growth inhibition, primary screen, OD600; AID 1053175, 2014; 330,000 compounds, 0.21% hits; OD600 absorbance (no concentration beside the values); Escherichia coli growth, 23 h; hits give low values;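 active means OD600 absorbance below the run mean of sample wells minus 3.6 SD, in any replicate, cut at about 0.56 in these data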
Tat transport – E. coli Tat export inhibitors, primary screen, MC4100, TorA-mCherry reporter, fluorescence, single point. 340,000 compounds, 0.036% hits. inhibition, % at 10 µM;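 active means mean replicate inhibition at least 50% and at least half of replicates individually reaching 50%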;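 further: exported cargo escapes ClpAP degradation while cytoplasmic cargo is degraded and loses fluorescence; 0% = median of neutral control wells and 100% = median of NaSCN control wells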
AddAB inh – growth inhibition of E. coli expressing H. pylori AddAB, primary screen, AddAB inhibitor project, absorbance. inhibition, % at 11.9 µM. 330,000 compounds, 0.29% hits. AID 435030, 2010; in the data active means inhibition above about 12%;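 further: 0% = vehicle wells of infected cells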
phage Ecoli inh – growth loss of phage-infected E. coli, primary screen, RecBCD inhibitor project, absorbance, with phage, HTS. inhibition, % at 11.9 µM. AID 651602, 2012. 360,000 compounds, 0.26% hits; in the data active means inhibition above about 11%
AI-2 QS modul – Vibrio harveyi AI-2 quorum sensing modulators, primary screen, JMH597 strain, luminescence/OD600 ratio. AID 2094, 2009. Vibrio harveyi JMH597 AI-2 luminescence/OD600 ratio, 9 h; hits give low values; strain lacks LuxN and CqsS sensors; 0 = neutral-control median. 300,000 compounds, 0.4% hits. activity change, % at 7.5 µM; in the data active means activity change below about -75%, passing the limit was not always enough;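 further: luminescence divided by OD600 gain over 9 h not by final OD600 alone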
AddAB confirm – growth loss of phage-infected E. coli expressing H. pylori AddAB, confirmation, AddAB inhibitor project, absorbance, E. coli V3065, T4 phage, triplicate | AID 488942, 2010 | shares compounds with AddAB inh | 880 compounds, 64% hits | OD; T4 phage with gene 2 nonsense mutations | inhibition, % at 11.9 µM;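 active means mean inhibition above a set limit taken from the earlier primary screen, cut at about 13% in these data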;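 further: higher means less bacterial growth since AddAB block lets phage replicate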
RecBCD counter – growth loss of RecBCD+ E. coli with mutant T4 phage, counter-screen for AddAB inhibitor project, absorbance, V66 E. coli; shares compounds with AddAB inh; OD growth; inhibition, % at 11.9 µM; 880 compounds, 73% hits; AID 488955, 2010;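 active means mean inhibition above the mean of solvent-only control wells plus 3 SD, cut at about 4% in these data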;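 further: optical density read after an 18 h incubation at 37 °C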
bact viab count – bacterial viability inhibition counter-screen, confirmation, counter-screen for AddAB inhibitor project, absorbance; shares compounds with AddAB inh; absorbance (AddAB counterscreen); inhibition, % at 11.9 µM; 880 compounds, 35% hits; AID 488956, 2010; in the data active means inhibition above about 25%
RecBCD conf – growth loss of phage-infected RecBCD+ E. coli, confirmation, RecBCD inhibitor project, absorbance, E. coli V66, T4 gene 2 phage; shares compounds with phage Ecoli inh; E. coli V66 + T4 2- phage, growth OD; inhibition, % at 11.9 µM; 890 compounds, 45% hits; AID 651982, 2013;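 active means mean inhibition over triplicates exceeding the hit threshold derived in the original primary screen, cut at about 11% in these data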
Ecoli viability – E. coli viability inhibition, counter-screen for RecBCD inhibitor project, absorbance, high throughput; shares compounds with phage Ecoli inh; absorbance (OD) growth; inhibition, % at 11.9 µM; 890 compounds, 29% hits; in the data active means inhibition above about 20%;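 further: E. coli strain V66 grown with compound alone and no phage infection; 0% = bacteria with DMSO vehicle only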
AddAB counter – growth loss of phage-infected AddAB-carrying E. coli, confirmation, counter-screen for RecBCD inhibitor project, absorbance, E. coli V3065, T4 phage; shares compounds with phage Ecoli inh; E. coli expressing H. pylori AddAB + T4 phage, OD growth; gene 2 mutant T4, recBCD-deleted host; inhibition, % at 11.9 µM; 890 compounds, 45% hits; AID 651984, 2013;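 active means mean inhibition above the solvent-only control wells' mean plus 3 SD, cut at about 22% in these data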;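 further: higher means less bacterial growth from phage killing when AddAB is blocked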
* marks the source's active call; other numbers are inactive results; · = no result shown.

SMILES | E coli growth-1 | E coli growth-2 | Tat transport | AddAB inh | phage Ecoli inh | AI-2 QS modul | AddAB confirm | RecBCD counter | bact viab count | RecBCD conf | Ecoli viability | AddAB counter
COc1ccc2ccccc2c1C=NNC(=O)CC1(C)OCCCO1 | · | 0.645 | · | · | · | · | · | · | · | · | · | ·
COc1cc(NC(=O)CSc2ccc(-c3ccccn3)nn2)cc(OC)c1 | 13.6* | 0.702 | -0.4 | 13.5* | 12.7* | 2.6 | 9.7 | 11.3* | 10.7 | 6.0 | 5.4 | 9.8
COc1ccc(CCNC(=O)CC(C)=NNC(=O)c2cnccn2)cc1 | · | 0.639 | · | · | · | · | · | · | · | · | · | ·
CSC1=NC(C)(C)C=C(C=Cc2c(Cl)cccc2Cl)N1 | · | 0.72 | · | · | · | · | · | · | · | · | · | ·
C=CC[n+]1c(/C=C2\C=Cc3cc(C)ccc3N2CC)ccc2ccccc21 | 21.8* | 0.534 | -8.5 | 19.9* | 11.7* | 49.4 | 65.7* | 6.6* | 24.4 | 3.3 | 2.5 | 36.3*
CCn1cc(C(=O)O)c(=O)c2cc(F)c(N3CCN(C(=S)NC(=O)c4cc(OC)cc(OC)c4)CC3)cc21 | 97.9* | 0.083* | 21.7 | 98.0* | 97.5* | 18.0 | 100.5* | 100.4* | 100.5* | 104.5* | 104.5* | 105.6*
CCn1cc(C(=O)O)c(=O)c2cc(F)c(N3CCN(C(=S)NC(=O)c4ccccc4C)CC3)cc21 | 100.4* | 0.071* | 58.6* | 98.6* | 97.1* | 21.8 | 99.4* | 100.7* | 99.9* | 103.6* | 105.2* | 104.3*
COc1c(N2C[C@@H]3CCCN[C@@H]3C2)c(F)cc2c(=O)c(C(=O)O)cn(C3CC3)c12 | 101.9* | · | 106.0* | 100.3* | 98.2* | 18.6 | 101.9* | 101.9* | 101.8* | 102.6* | 104.6* | 103.8*
CCn1cc(C(=O)O)c(=O)c2cc(F)c(N3CCN(C(=S)NC(=O)c4ccccc4)CC3)cc21 | 101.5* | 0.077* | 21.4 | 100.7* | 82.3* | 2.3 | 99.1* | 100.2* | 102.9* | 99.5* | 99.6* | 99.8*
COc1cccc(-n2c(SCc3cc(=O)oc4cc(O)c(O)cc34)nc3ccccc3c2=O)c1 | 16.1* | 0.691 | 5.7 | 21.0* | 17.8* | 11.4 | 13.1* | 15.2* | 16.8 | 5.0 | 6.7 | 8.5
